Compound activity as filed in PubChem BioAssay.
POLB inh: DNA polymerase beta (human) inhibition; P06746; Pol beta primer extension/strand displacement, fluorescence kinetic; Potency, µM (highest dose often 114 µM), usual class: inhibitors; actives 1.3% (n = 340,000); AID 485314
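Enzyme-only controls used 10 nM Pol beta; buffer lacking enzyme served as negative control. Compound preincubated 15 min, then 50 nM substrate added; 0 and 10 min reads at room temperature.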
Pol kappa inh: blocks human DNA polymerase kappa activity | Q9UBT6 | purified Pol kappa, fluorescent DNA synthesis assay, 10 min | Potency, µM (doses to about 107 µM), most hits filed as inhibitors | actives 0.53% (n = 400,000)
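Here, compound and 10 nM enzyme are combined for 15 min at room temperature; adding 50 nM substrate (final) starts DNA synthesis, tracked by fluorescence at 0 and 10 min against buffer-only wells.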
Pol eta inh: DNA polymerase eta (human) inhibition; Q9Y253; recombinant Pol eta, fluorescent DNA replication assay; Potency, µM (titrated, usually from 114 µM), usual class: inhibitors; actives 1.2% (n = 390,000); AID 588591
Target sequence (Q9Y253 whole entry, looked up): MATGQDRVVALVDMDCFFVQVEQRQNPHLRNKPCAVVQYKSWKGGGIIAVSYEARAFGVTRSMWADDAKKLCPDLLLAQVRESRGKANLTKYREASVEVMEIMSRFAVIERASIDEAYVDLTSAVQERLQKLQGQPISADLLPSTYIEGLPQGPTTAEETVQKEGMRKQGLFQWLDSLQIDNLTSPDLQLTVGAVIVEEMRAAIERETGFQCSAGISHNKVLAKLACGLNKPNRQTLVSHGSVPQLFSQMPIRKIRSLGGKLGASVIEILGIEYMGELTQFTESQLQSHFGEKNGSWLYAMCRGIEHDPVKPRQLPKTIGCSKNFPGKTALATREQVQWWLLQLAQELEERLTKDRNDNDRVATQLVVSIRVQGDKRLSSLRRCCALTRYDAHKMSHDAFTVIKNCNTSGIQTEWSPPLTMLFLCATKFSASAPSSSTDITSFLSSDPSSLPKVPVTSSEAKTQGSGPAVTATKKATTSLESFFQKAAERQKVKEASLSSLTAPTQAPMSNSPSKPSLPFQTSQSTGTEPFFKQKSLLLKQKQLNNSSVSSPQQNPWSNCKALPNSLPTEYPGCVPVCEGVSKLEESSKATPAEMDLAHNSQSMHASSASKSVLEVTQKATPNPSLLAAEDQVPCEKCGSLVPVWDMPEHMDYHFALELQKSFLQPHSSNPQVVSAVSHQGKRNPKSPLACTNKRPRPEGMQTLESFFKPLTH
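Fluorescent replication assay: 50 nM final substrate added after a 15 min room-temperature compound preincubation with 10 nM enzyme. Signal taken at 0 min and again at 10 min.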
POLI inh: DNA polymerase iota (human) inhibition | Pol iota fluorescent replication assay, 10 min | Q9UNA4 | AID 588590 | actives 1% (n = 390,000) | Potency, µM (series often up to 115 µM), usual class: inhibitors
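Fluorescent replication assay read twice, at 0 min and 10 min after adding 50 nM (final) substrate. Enzyme (10 nM) and compounds were first incubated 15 min at room temperature; enzyme-free buffer wells were negative controls.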
FEN1 inhibitor: human FEN1 inhibition; AID 588795; actives 0.35% (n = 390,000); Potency, µM (series often up to 114 µM), usual class: inhibitors; Recombinant FEN1 flap cleavage, fluorescence, 15 min; P39748; note: nearly all actives have a fitted effect of over 65% in size
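FEN1 at 10 nM, compound pretreatment for 15 min (room temperature), 50 nM final substrate to initiate; endpoint reads at 0 and 15 min; DMSO-only plates used as vehicle background.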
WRN helicase inh: blocks human WRN helicase; Q14191; WRN helicase unwinding, fluorescent forked duplex, kinetic; Potency, µM (doses to about 114 µM), hits mostly inhibitors; actives 0.46% (n = 360,000); note: nearly all actives have a fitted effect of over 55% in size
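Enzyme (20 nM final) and test compound sit together 15 min at room temperature before substrate addition. Substrate is a single-forked duplex oligonucleotide (100 nM) labelled with fluorophore and quencher, with 2 mM ATP; helicase unwinding raises red fluorescence, read kinetically.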
Large screens that a line does not name were inactive; ! = not confirmed by another sample. Hits are enriched below; roughly 2.4% of the tested compounds scored in any of these assays. Calls come from the whole dose curve; as a rule, active = well fitted curve in the direction sought with a large enough effect; inconclusive = small, poorly fitted or top-dose-only effect, or another doubt; inactive = no such curve, though single readings can be large; an effect the other way counts as inactive or inconclusive.

O=C(Oc1cc(=O)oc2c1c(=O)n1c3c(cccc23)CC1)c1ccccc1	POLB inh 40µM, POLI inh inconclusive, FEN1 inhibitor inconclusive
Cc1c(CN2CCCC(C)C2)c(O)n(CCO)c(=O)c1C#N (centres undefined)	POLB inh inconclusive
COc1ccc(N2CCN(C(=O)c3ccc(NC(=O)C4=CSCCO4)cc3)CC2)cc1	POLI inh 35µM
COC(=O)c1c(C)sc(-c2c(-c3ccc4c(c3)OCCO4)[nH]c3[nH]c(=O)[nH]c(=O)c23)c1O	POLB inh 40µM, Pol kappa inh inconclusive, POLI inh inconclusive (no result: Pol eta inh, WRN helicase inh)
O=C(CSc1nc2[nH]ncc2c(=O)[nH]1)Nc1cccc(Cl)c1	none (no result: POLB inh)
O=C(/C=C/c1ccc([N+](=O)[O-])cc1)/C=C/c1ccco1	POLB inh 10µM (no result: Pol kappa inh, Pol eta inh, POLI inh, FEN1 inhibitor, WRN helicase inh)
COc1ccc(CNC(=O)CCc2c(C)c3cc4c(C)coc4cc3oc2=O)cc1	POLI inh inconclusive (no result: WRN helicase inh)
C#CCOCCOCCOCCNc1nc(N2CCN(C(=O)CCCCCCCCCCNC(=O)[C@H]([C@@H](C)CC)n3cc(CCCCN=C(N)N)nn3)CC2)nc(N2CCN(C(=O)CCCCCCCCCCNC(=O)[C@@H]([C@H](C)O)n3cc(C)nn3)CC2)n1	Pol kappa inh inconclusive, Pol eta inh inconclusive, POLI inh inconclusive, FEN1 inhibitor 25.1µM, WRN helicase inh 56.2µM (no result: POLB inh)
O=C(NCc1ccc2c(c1)OCO2)c1ccc(Br)cc1	none
COc1ccc(/C=C(\C#N)c2nc3ccccc3[nH]2)cc1O	POLB inh 25µM, Pol eta inh 79µM, POLI inh inconclusive, WRN helicase inh inconclusive
COc1ccc(NC(=O)NNC(=O)COc2ccc3ccccc3c2)cc1OC	none
O=C(Nc1ccc(S(=O)(=O)N2CCOCC2)cc1)c1ccc(=O)[nH]c1	POLB inh 13µM, POLI inh inconclusive
Cc1ccc(CSc2nnc(SCC(=O)N/N=C/C=C/c3ccco3)s2)cc1	POLB inh 22.4µM, Pol kappa inh inconclusive, Pol eta inh inconclusive, POLI inh inconclusive
CC1=C([N+](=O)[O-])C(c2ccc(Cl)cc2)NC(=O)N1C (centres undefined)	WRN helicase inh 70.8µM
COc1cc2c(=O)n(CC3CCCO3)c(=O)n(CC(=O)Nc3cccc(Cl)c3)c2cc1OC (centres undefined)	none
N#CCSc1ccccc1NC(=O)COc1ccc(-c2nnco2)cc1	none (no result: POLB inh)
O=C(Cn1cc(COc2ccccc2C(F)(F)F)nn1)c1ccc(O)cc1	POLI inh 5µM (no result: POLB inh)
COc1cccc(NS(=O)(=O)c2ccc3[nH]cc(C(=O)NCCc4ccccc4)c(=O)c3c2)c1	POLB inh inconclusive, POLI inh 79µM (no result: WRN helicase inh)
Cc1ccc(NC(=O)c2ccc(Br)cc2)c(C(=O)c2ccccc2)c1	none (no result: WRN helicase inh)
COc1ccc(S(=O)(=O)c2cnc(SCC(=O)Nc3cc(F)ccc3C)[nH]c2=O)cc1Cl	POLB inh 50µM, Pol eta inh inconclusive (no result: WRN helicase inh)
COc1ccc(CNC(=O)CCc2c(C)c3cc4c(C)c(C)oc4cc3oc2=O)cc1	POLB inh 22µM (no result: WRN helicase inh)
COc1ccc(/C=C/C(=O)c2ccc([N+](=O)[O-])o2)cc1OC	Pol eta inh inconclusive, POLI inh 8.9µM, FEN1 inhibitor inconclusive (no result: POLB inh)
CCCCC(=O)OCC(=O)C1(O)Cc2c(O)c3c(c(O)c2C(OC2CC(NC(=O)C(F)(F)F)C(O)C(C)O2)C1)C(=O)c1c(OC)cccc1C3=O (centres undefined)	Pol kappa inh inconclusive, POLI inh inconclusive, WRN helicase inh 7.94µM (no result: POLB inh)
CCOC(=O)C1Nc2ccc(Br)cc2C2C=CCC12 (centres undefined)	POLB inh inconclusive, Pol kappa inh inconclusive, Pol eta inh 79µM, POLI inh 45µM
Cc1ccc(SCCC(=O)Nc2ccccc2C(=O)NC(C)C)cc1	none
N#CC1=C2SCN(c3ccccc3)CN2C(=O)CC1c1c(Cl)cccc1Cl (centres undefined)	POLI inh 89µM!, FEN1 inhibitor 79µM
CCN1CCN(C(=O)c2ccc3c(c2)N(Cc2cccc(F)c2)C(=O)c2ccccc2S3)CC1	POLB inh inconclusive, Pol eta inh inconclusive, POLI inh inconclusive (no result: WRN helicase inh)
Cc1c(C)c2ccc(OC(C)C(=O)N[C@@H](Cc3c[nH]c4ccccc34)C(=O)O)c(C)c2oc1=O (some centres undefined)	none
CC(=O)N1CCC(N(CCN2CCOCC2)C(=S)Nc2ccc(C)cc2)CC1	none
Oc1cc(NCCc2cccnc2)cc2cccnc12	POLI inh 35µM (no result: POLB inh, WRN helicase inh)
Cc1nn(-c2ccccc2)c(C)c1/C=C/C(=O)OCC(=O)Nc1ncc(Cl)cc1Cl	Pol kappa inh inconclusive, Pol eta inh inconclusive, POLI inh inconclusive, WRN helicase inh inconclusive
Cc1cc(/C=C2/C(=O)NN(c3ccccc3)C2=O)c(C)n1-c1ccc(O)cc1	none
CCCCC[C@H](O)/C=C/C1=C(CCCCCCC(=O)O)C(=O)CC1	POLB inh inconclusive, Pol kappa inh 50µM!, Pol eta inh 25µM, POLI inh 45µM, WRN helicase inh inconclusive
CCOc1ccc(NS(=O)(=O)c2ccc(N)cc2)cc1	none
CCCCN(C(=O)CN1CC(C)OC(C)C1)c1c(N)n(CC(C)C)c(=O)[nH]c1=O (centres undefined)	none
NS(=O)(=O)c1ccc(CCNc2nc3c(-c4cccc(F)c4)nnn3c3ccc(Cl)cc23)cc1	POLB inh inconclusive, Pol eta inh 89.1µM (no result: WRN helicase inh)
O=C(NCCc1cccs1)C1CC(c2ccccc2[N+](=O)[O-])=NO1 (centres undefined)	none
CC(=O)Nc1ccc(-c2ccnc3c2CC(C(=O)Nc2cccc(C(F)(F)F)c2)O3)cc1 (centres undefined)	none (no result: POLB inh, Pol kappa inh, Pol eta inh, POLI inh, FEN1 inhibitor)
COc1cccc(NS(=O)(=O)c2ccc3[nH]cc(C(=O)NCCc4ccc(C)cc4)c(=O)c3c2)c1	POLB inh inconclusive, Pol eta inh inconclusive, POLI inh inconclusive (no result: WRN helicase inh)
O=S(=O)(c1cccc(Cl)c1Cl)N1CCN(C(=S)NCCCN2CCOCC2)CC1	none
Cc1cc(C)cc(NC2=C(N)C(=O)c3ccccc3C2=O)c1	POLI inh 7.94µM
COC(=O)CSc1nc(-c2ccccc2)cc(-c2ccco2)c1C#N	POLB inh 28µM
COc1cc(OC)c2c(=O)c(-c3ccc4c(c3)OCO4)coc2c1	none (no result: POLB inh, Pol eta inh, POLI inh, FEN1 inhibitor, WRN helicase inh)
CC(=O)c1ccc(OCc2cn(CC(=O)c3ccc(O)cc3)nn2)cc1	POLI inh inconclusive (no result: POLB inh)
C[C@@H]1CN([C@@H](C)CO)C(=O)CCCn2nncc2CO[C@H]1CN(C)C(=O)Nc1ccc2c(c1)OCO2	none (no result: POLB inh, Pol kappa inh, POLI inh, FEN1 inhibitor)
CCOC(=O)c1ccc(NS(=O)(=O)c2ccc(SC)cc2)cc1	POLI inh 79µM
O=C(Nc1cc(C(F)(F)F)cc(C(F)(F)F)c1)Nc1cnn(-c2ccc([N+](=O)[O-])cc2)c1C(F)(F)F	none
Cc1nc(NC(=O)C(Cl)Cl)sc1C(=O)N(C)C	POLB inh 35µM, Pol eta inh 10µM, POLI inh inconclusive, WRN helicase inh inconclusive
CC(C)n1c(SCc2cc(=O)[nH]c3ccccc23)nc2c1c(=O)n(C)c(=O)n2C	none
NC(=S)n1[nH]c(-c2ccc([N+](=O)[O-])cc2)c(N=Nc2cccc(Cl)c2)c1=O	POLB inh inconclusive, Pol kappa inh inconclusive, Pol eta inh 40µM, POLI inh 20µM, FEN1 inhibitor 50µM
COc1cccc(NC(=O)CN(C)C(=O)CN2C(=O)NC(C)(c3ccc(C)cc3)C2=O)c1 (centres undefined)	none (no result: POLB inh)
COc1ccc2nc(NC(=O)c3nc(S(=O)(=O)Cc4ccc(C)cc4)ncc3Cl)sc2c1	POLB inh inconclusive, Pol kappa inh inconclusive, Pol eta inh inconclusive, POLI inh 89µM (no result: WRN helicase inh)
